Screening data deposited in PubChem BioAssay by several laboratories.
Most compounds without a hit are left out; they make up all but 0.5% or so of the library.
E coli growth-1: bacterial growth inhibition, counter-screen for AddAB inhibitors. E. coli V3065 growth, OD600 absorbance, 18 h. AID 449728. inhibition, % at 11.9 µM. actives 0.27% (n = 330,000);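 active = inhibition above the campaign's mean inhibition across all tested compounds plus 3 SD, cut at about 9.9% in these data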;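 note: uninfected addAB+ strain grown without phage in ampicillin broth; 0% = DMSO wells and 100% = ciprofloxacin 0.95 µg/ml wells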
AddAB inh: less growth of phage-infected E. coli with AddAB. E. coli expressing H. pylori AddAB, absorbance growth. inhibition, % at 11.9 µM. actives 0.29% (n = 330,000). AID 435030; in the data active = inhibition above about 12%;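 note: 0% = vehicle wells of infected cells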
Tat export inh: E. coli Tat transport inhibition | actives 0.036% (n = 340,000) | inhibition, % at 10 µM | E. coli MC4100 TorA-mCherry Tat export, fluorescence | AID 488895;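 active = mean replicate inhibition at least 50% and at least half of replicates individually reaching 50%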;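 note: exported cargo escapes ClpAP degradation while cytoplasmic cargo is degraded and loses fluorescence; 0% = median of neutral control wells and 100% = median of NaSCN control wells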
E coli growth-2: E. coli growth inhibition; actives 0.21% (n = 330,000); AID 1053175; OD600 absorbance (concentration not given with the values); Escherichia coli growth, OD600, 23 h; stronger effect = lower value;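 active = OD600 absorbance below the run mean of sample wells minus 3.6 SD, in any replicate, cut at about 0.56 in these data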
phage Ecoli inh: E. coli growth loss with phage present; actives 0.26% (n = 360,000); growth absorbance; inhibition, % at 11.9 µM; AID 651602; in the data active = inhibition above about 11%
AddAB confirm: confirmation screen: growth loss of phage-infected E. coli expressing H. pylori AddAB | shares compounds with AddAB inh | E. coli V3065 expressing H. pylori AddAB, T4 phage, OD; T4 phage with gene 2 nonsense mutations | inhibition, % at 11.9 µM | actives 64% (n = 880) | AID 488942;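 active = mean inhibition above a set limit taken from the earlier primary screen, cut at about 13% in these data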;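 note: higher means less bacterial growth since AddAB block lets phage replicate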
RecBCD counter: counter-screen: growth loss of RecBCD+ E. coli with mutant T4 phage; shares compounds with AddAB inh; E. coli V66 + mutant T4 phage, OD growth; inhibition, % at 11.9 µM; actives 73% (n = 880); AID 488955;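 active = mean inhibition above the mean of solvent-only control wells plus 3 SD, cut at about 4% in these data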;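 note: optical density read after an 18 h incubation at 37 °C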
bact viab count: counter-screen: bacterial growth inhibition; shares compounds with AddAB inh; bacterial viability, absorbance (AddAB counterscreen); inhibition, % at 11.9 µM; actives 35% (n = 880); AID 488956; in the data active = inhibition above about 25%
RecBCD conf: growth loss of phage-infected V66 E. coli, RecBCD confirmation screen. actives 45% (n = 890). E. coli V66 + T4 2- phage, growth OD. inhibition, % at 11.9 µM. shares compounds with phage Ecoli inh. AID 651982;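 active = mean inhibition over triplicates exceeding the hit threshold derived in the original primary screen, cut at about 11% in these data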
Ecoli viability: inhibits E. coli viability, flagging RecBCD hits as nonselective; absorbance (OD) growth; inhibition, % at 11.9 µM; actives 29% (n = 890); shares compounds with phage Ecoli inh; in the data active = inhibition above about 20%;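 note: E. coli strain V66 grown with compound alone and no phage infection; 0% = bacteria with DMSO vehicle only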
AddAB counter: growth loss of phage-infected AddAB E. coli, RecBCD counter-screen; shares compounds with phage Ecoli inh; E. coli expressing H. pylori AddAB + T4 phage, OD growth; gene 2 mutant T4, recBCD-deleted host; inhibition, % at 11.9 µM; actives 45% (n = 890);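 active = mean inhibition above the solvent-only control wells' mean plus 3 SD, cut at about 22% in these data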;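 note: higher means less bacterial growth from phage killing when AddAB is blocked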
* = called active by the depositor; i = inactive; · = no result given; ! = repeats disagree.

SMILES	E coli growth-1	AddAB inh	Tat export inh	E coli growth-2	phage Ecoli inh	AddAB confirm	RecBCD counter	bact viab count	RecBCD conf	Ecoli viability	AddAB counter
O=c1c2cc(Br)ccc2nc(-c2cccc(C(F)(F)F)c2)n1O	16*	16*	-13	0.71	17*	8	16*	5	8	11	17
CCOc1ccc(C(C)=O)cc1NC(=O)C=CC(=O)O	·	·	·	0.7	·	·	·	·	·	·	·
C/C(=N\N=C1\NC(=O)C(CC(=O)O)S1)c1ccccn1 (configuration not stated)	17*	19*	·	·	26*	26*	22*	24	22*	25*	28*
CCN1C(=O)C2C(c3ccc(-c4ccc(F)cc4)cc3)N[C@@](CC(C)C)(C(=O)OC)C2C1=O (some centres not stated)	·	·	·	0.69	·	·	·	·	·	·	·
COc1ccccc1NC(=O)NNC(=O)c1cc2ccccc2cc1O	12*	15*	18	0.62	12*	14*	14*	14	8	9	14
CCCCN(CCCC)C(=O)c1cn(CC)c2cc(N3CCN(C)CC3)c(F)cc2c1=O	101*	102*	71*	0.049*	98*	104*	102*	103*	100*	101*	100*
Oc1c(N=Nc2ccccn2)ccc2ccccc12	18*	20*	2	0.75	18*	21*	17*	18	12*	13	26*
CCCc1nnc(NC(=O)c2cn(CC)c3cc(N4CCN(C)CC4)c(F)cc3c2=O)s1	97*	99*	·	0.07*	43*	99*	91*	101*	42*	72*	98*
O=C1c2ccccc2NC(c2ccc(-c3ccc(C(F)(F)F)cc3)o2)N1O (configuration not stated)	21*	17*	-11	0.66	15*	17*	7.7*	6	7	8	12
CN(C(C(=O)OC(C)(C)C)c1ccccc1)S(=O)(=O)c1cccc(S(=O)(=O)N(C)C(C(=O)OC(C)(C)C)c2ccccc2)c1 (configuration not stated)	·	·	·	0.73	·	·	·	·	·	·	·
COc1ccc(CCCC(=O)NN=Cc2ccc(C)cc2)cc1	·	·	·	0.69	·	·	·	·	·	·	·
O=C(Cn1c(=O)oc2cc(S(=O)(=O)N3CCCCCC3)ccc21)NC1CCCCCCC1	-1	-2	-15	0.79	2	·	·	·	·	·	·
O=C(Nc1ccc(C(=O)O)cc1)C(=Cc1ccc2c(c1)OCO2)NC(=O)c1ccc(Br)cc1	·	·	·	0.7	·	·	·	·	·	·	·
COC(=O)C(N)Cc1ccc(O)c(O)c1 (configuration not stated)	1	1	7	0.68	-1	·	·	·	·	·	·
COc1cc(OC)c(OC)cc1/C=N/NC(=O)c1cc(-c2cccn2C)n[nH]1	-2	0	5	·	3	·	·	·	·	·	·
O=C(NN=Cc1cccs1)c1sccc1-n1cccc1	·	·	·	0.71	·	·	·	·	·	·	·
COc1ccc(C(=O)NNC(=S)NC(=O)/C=C/c2cccs2)cc1	-6	-6	-15	0.72	-2	·	·	·	·	·	·
O=C(N/N=C/c1ccc(O)cc1O)c1ccc(CN2C(=O)c3cccc4cccc2c34)cc1	25*	14*	3	·	22*	16*	20*	10	9	11	16
Cc1onc(-c2ccccc2Cl)c1C(=O)NN=C(N)COc1ccc(Cl)cc1	·	·	·	0.68	·	·	·	·	·	·	·
